Experimental data reported in PubChem BioAssay (Tox21).
Records with an inconclusive call do not appear. Entries that show only a call come without a potency. Some compounds were tested as several samples or in several runs, with calls that do not always agree. Activity calls are given as the source filed them. Calls follow the shape of the dose curve; as a rule, active = well fitted curve in the direction sought with a large enough effect in the repeat runs; inconclusive = weak or mixed curves; inactive = no such curve, though single readings can be large; an effect the other way counts as inactive or inconclusive.

Experiment: A CellTox Green Cytotoxicity Assay to monitor cytotoxicity in HepG2 cells - 32 hour (AID 1224883)
Settings: CellTox Green fluorescence; series mostly up to 76.8 µM
How it was run: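 HepG2 cells, 600/well, preincubated 5 h with CellTox Green dye, then exposed to Tox21 compounds in DMSO at 37 C for up to 40 h. Dead-cell DNA fluorescence read at the indicated time point.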
Also: nearly all actives have a fitted effect of over 50% in size.
Potency is read from the fitted curve at half-maximal effect.

Row | SMILES | Potency
1 | O=C(O)CCC(=O)O | inactive
2 | Cc1ccc(C)c(OCCCC(C)(C)C(=O)O)c1 | inactive
3 | O=C(O)c1[nH]n(-c2ccc(S(=O)(=O)O)cc2)c(=O)c1N=Nc1ccc(S(=O)(=O)O)cc1 | inactive
4 | CC(O)CN(CCN(CC(C)O)CC(C)O)CC(C)O (stereo not drawn) | inactive
5 | CCCCCCCCCCCCCCCC(=O)O | inactive
6 | O=C(O)C(=O)O | inactive
7 | NC(=O)c1cnccn1 | inactive
8 | Cc1ccccc1C(OCCN(C)C)c1ccccc1 (stereo not drawn) | inactive
9 | c1ccc2[nH]ccc2c1 | 3.83 µM (active) and inactive
10 | CC(C)(Oc1ccc(C2CC2(Cl)Cl)cc1)C(=O)O (stereo not drawn) | inactive
11 | CCCC(CCC)C(=O)O | inactive
12 | O=C(O)CS | inactive
13 | COc1c2occc2cc2ccc(=O)oc12 | inactive
14 | O=c1ccc2ccccc2o1 | inactive
15 | CCC1(c2ccccc2)C(=O)NCNC1=O | inactive
16 | CCCNC(=O)NS(=O)(=O)c1ccc(Cl)cc1 | inactive
17 | O=c1cc[nH]c(=S)[nH]1 | inactive
18 | NC(=O)c1ccccc1O | inactive

Row | SMILES | Potency
19 | Cn1cc[nH]c1=S | inactive
20 | Cn1c(=O)c2[nH]cnc2n(C)c1=O | inactive
21 | Cc1cc(=O)[nH]c(=S)[nH]1 | inactive
22 | COc1ccc2[nH]cc(CCNC(C)=O)c2c1 | inactive
23 | CC(C)[C@@H]1CC[C@@H](C)C[C@H]1O | inactive
24 | Nc1ccn([C@H]2CC[C@@H](CO)O2)c(=O)n1 | inactive
25 | CC(=O)OCC(COC(C)=O)OC(C)=O | inactive
26 | O=C(O)c1cc(N=Nc2ccc(S(=O)(=O)Nc3ccccn3)cc2)ccc1O | inactive
27 | O=C1NC(=O)c2ccccc21 | inactive
28 | O=C(C1CCCCC1)N1CC(=O)N2CCc3ccccc3C2C1 (stereo not drawn) | inactive
29 | Cc1ccc(S(=O)(=O)NC(=O)NN2CCCCCC2)cc1 | inactive
30 | O=C(O)c1cccc([N+](=O)[O-])c1 | inactive
31 | CC(=O)NS(=O)(=O)c1ccc(N)cc1 | inactive
32 | O=C(O)c1cccnc1 | inactive
33 | CC(O)CO (stereo not drawn) | inactive
34 | CCCC(O)C(CC)CO (stereo not drawn) | inactive
35 | O=C(O)/C=C\C(=O)O | inactive
36 | CC(=O)Nc1nnc(S(N)(=O)=O)s1 | inactive

Experiment: qHTS RealTime-Glo MT Cell Viability Assay in HepG2 cells - 16 hour (AID 1224885)
Settings: RealTime-Glo luminescence; series mostly up to 76.8 µM
How it was run: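 Compound treatment began 5 h after plating HepG2 cells (600/well) with NanoLuc luciferase and prosubstrate. Plates stayed at 37 C for 40 h; luminescence was captured at six time points, 0 h through 40 h.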

Row | SMILES | Potency
37 | O=C(O)CCC(=O)O | inactive
38 | Oc1ccc(/C=C/c2cc(O)cc(O)c2)cc1 | inactive
39 | Cc1ccc(C)c(OCCCC(C)(C)C(=O)O)c1 | inactive
40 | O=C(O)c1[nH]n(-c2ccc(S(=O)(=O)O)cc2)c(=O)c1N=Nc1ccc(S(=O)(=O)O)cc1 | inactive
41 | CC(O)CN(CCN(CC(C)O)CC(C)O)CC(C)O (stereo not drawn) | inactive
42 | CCCCCCCCCCCCCCCC(=O)O | inactive
43 | O=C(O)C(=O)O | inactive
44 | NC(=O)c1cnccn1 | inactive
45 | Cc1ccccc1C(OCCN(C)C)c1ccccc1 (stereo not drawn) | inactive
46 | c1ccc2[nH]ccc2c1 | 15.2 µM (active) and inactive
47 | CC(C)(Oc1ccc(C2CC2(Cl)Cl)cc1)C(=O)O (stereo not drawn) | inactive
48 | CCCC(CCC)C(=O)O | inactive
49 | O=C(O)CS | inactive
50 | COc1c2occc2cc2ccc(=O)oc12 | inactive
51 | O=c1ccc2ccccc2o1 | inactive
52 | CCC1(c2ccccc2)C(=O)NCNC1=O | inactive
53 | CCCNC(=O)NS(=O)(=O)c1ccc(Cl)cc1 | inactive
54 | O=c1cc[nH]c(=S)[nH]1 | inactive
55 | NC(=O)c1ccccc1O | inactive

Row | SMILES | Potency
56 | Cn1cc[nH]c1=S | inactive
57 | Cn1c(=O)c2[nH]cnc2n(C)c1=O | inactive
58 | Cc1cc(=O)[nH]c(=S)[nH]1 | inactive
59 | COc1ccc2[nH]cc(CCNC(C)=O)c2c1 | inactive
60 | CC(C)[C@@H]1CC[C@@H](C)C[C@H]1O | inactive
61 | Nc1ccn([C@H]2CC[C@@H](CO)O2)c(=O)n1 | inactive
62 | CC(=O)OCC(COC(C)=O)OC(C)=O | inactive
63 | O=C(O)c1cc(N=Nc2ccc(S(=O)(=O)Nc3ccccn3)cc2)ccc1O | inactive
64 | O=C1NC(=O)c2ccccc21 | inactive
65 | O=C(C1CCCCC1)N1CC(=O)N2CCc3ccccc3C2C1 (stereo not drawn) | inactive
66 | Cc1ccc(S(=O)(=O)NC(=O)NN2CCCCCC2)cc1 | inactive
67 | O=C(O)c1cccc([N+](=O)[O-])c1 | inactive
68 | CC(=O)NS(=O)(=O)c1ccc(N)cc1 | inactive
69 | O=C(O)c1cccnc1 | inactive
70 | CC(O)CO (stereo not drawn) | inactive
71 | CCCC(O)C(CC)CO (stereo not drawn) | inactive
72 | O=C(O)/C=C\C(=O)O | inactive
73 | CC(=O)Nc1nnc(S(N)(=O)=O)s1 | inactive
